According to PubChem BioAssay (NCI):
About 83,000 compounds went through this panel and 20% of them were active in at least one assay; those are over-represented in the sample as a whole.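 For each line, cells grew in 96-well plates with the test compound present at a single concentration for 48 hours.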 A number with no mark means an inactive call. Activity calls are given as the source filed them. Rule for the calls: active = growth percent below 10; inactive = the rest.

Key:
Assay in all cases: NCI-60 one-dose screen, 48 h (100 = growth as untreated, 0 = no growth, -100 = all killed)
Settings in all cases: 10 µM unless noted
T-47D breast = tested on: T-47D breast
BT-549 breast = tested on: BT-549 breast
MDA-MB-435 melanoma = tested on: MDA-MB-435 melanoma
SW-620 colon = tested on: SW-620 colon
MCF7 breast = tested on: MCF7 breast
HCT-116 colon = tested on: HCT-116 colon
HCC-2998 colon = tested on: HCC-2998 colon
KM12 colon = tested on: KM12 colon

Compound	growth (T-47D breast)	growth (BT-549 breast)	growth (MDA-MB-435 melanoma)	growth (SW-620 colon)	growth (MCF7 breast)	growth (HCT-116 colon)	growth (HCC-2998 colon)	growth (KM12 colon)
Cc1ccc2c(c1)=C/C(=C\c1cc(-c3ccccc3)oc1O)C(=O)N=2	97.7%	94.3%	110%	107%	89.2%	93.1%	115%	100%
N#Cc1c(-c2ccc(Cl)cc2)nc(NN2C(=O)c3ccccc3C2=O)nc1N1CCOCC1	94.7%	112%	106%	98.8%	101%	99.5%	111%	107%
Cc1c(O)cc(-c2cnc(Nc3ccccc3)s2)c(O)c1C	68.6%	91.8%	101%	104%	82.2%	97.8%	118%	95.9%
Clc1cccc(Nc2ncnc3ccc(-c4cnc5[nH]ccc5c4)cc23)c1	28.3%	77.4%	88.3%	107%	48.3%	75.1%	95%	72.6%
CN(C)CC1CCC(CN(C)C)C1=O (configuration not stated)	106%	110%	121%	86.9%	93.7%	93.9%	114%	115%
O=[N+]([O-])c1cccc(-c2nc3cc4nc5ccccc5[nH]c4cc3n2)c1	87.5%	102%	112%	112%	77.7%	93.1%	112%	100%
CCOC(=O)c1ccc(NC(=O)c2nc(-c3cc(OC)c(OC)c(OC)c3)n(-c3ccc(Cl)cc3)n2)cc1	77.6%	74.6%	88.9%	105%	86.7%	87.8%	107%	94%
CCn1cc(C(=O)O)c(=O)c2cc(F)c(N3CCN(CC(=O)Nc4ccc(S(=O)(=O)Nc5nccc(C)n5)cc4)C(C)C3)c(F)c21 (configuration not stated)	98.9%	132%	103%	96.6%	96.7%	104%	115%	100%
COc1ccc(C2=Nc3c(N)nc(N)nc3NC(c3cccc(Nc4ccnc5cc(C(F)(F)F)ccc45)c3)C2)cc1 (configuration not stated)	93%	107%	10.1%	50.4%	37.7%	37.9%	72.2%	40.4%
O=C(Nc1ccc(Oc2cccc(Cl)c2)c(Cl)c1)c1cnccn1	40.7%	57.4%	-39.7% (active)	22.7%	20.3%	20.9%	50.8%	20.7%
Cn1ccnc1C(=O)/C=C/c1ccc(CC(=O)Nc2cc(C(F)(F)F)cc(C(F)(F)F)c2)cc1	52.1%	80.3%	68.5%	70.5%	30.8%	51.6%	83.6%	63%
CC(C)(Sc1cc(C(C)(C)C)c(O)c(C(C)(C)C)c1)Sc1cc(C(C)(C)C)c(OC(=O)CCCC(=O)O)c(C(C)(C)C)c1	36.6%	64.9%	60.4%	43.7%	36.2%	26.5%	50.4%	36.7%
COc1ccc(C/C(C)=C(\c2ccc(Cl)cc2)c2ccc(OCCN3CCCCC3)cc2)cc1	75.1%	96.7%	102%	88.4%	81.7%	100%	98.5%	104%
O=C(Nc1cccc2ccccc12)NC1CC1	91.5%	91.1%	113%	105%	87%	103%	111%	115%
CCOC(=O)c1cc2c(n1C)-c1nc(NC(C)=O)sc1CCC2	51.8%	71.8%	98.5%	93.3%	61.6%	75.4%	113%	87.7%
Cc1cn(-c2cc(NC(=O)c3cncc(C#Cc4cnc(N)c5ncccc45)c3)cc(C(F)(F)F)c2)cn1	83.6%	75.3%	55.5%	62.6%	73.9%	35.6%	79.8%	25%
O=C(c1ccccc1)c1ccc(C2CCCCC2)cc1	85.7%	115%	99.8%	93.4%	95.7%	83.8%	107%	103%
CCN(C)S(=O)(=O)Nc1cccc(Nc2ncnc3cc(NC(=O)CCl)ccc23)c1Cl	16%	-4.04% (active)	-5.32% (active)	-53.5% (active)	-5.68% (active)	0.862% (active)	39.1%	1.71% (active)
COc1ccc(C2CC(c3ccc(Nc4nc(Nc5ccccc5)nc(Nc5ccccc5)n4)cc3)=NN2C(C)=O)cc1 (configuration not stated)	73.4%	166%	93.7%	104%	129%	96.5%	110%	112%
COc1ccc2c(c1)c(-c1nc(-c3c[nH]c4ccncc34)cs1)cn2C	-49.6% (active)	77.3%	-92.3% (active)	-63.9% (active)	-68.9% (active)	-88.3% (active)	-73.5% (active)	-88.9% (active)
CCCCn1c(=O)[nH]c(N)c([C@@H]2c3c([nH]c(=O)n(CCCC)c3=O)Oc3ccc4ccccc4c32)c1=O	81.1%	46.9%	5.95% (active)	-67.9% (active)	46%	-26.3% (active)	83.3%	-44.1% (active)
O=C1/C(=C/c2ccccc2O)CC/C1=C\c1ccccc1O	47.3%	2% (active)	26.4%	55.1%	24.3%	16.7%	104%	75.7%
COc1cc(C2c3cc(OC(C)=O)c(OC)cc3CC3C(=O)OCC32)ccc1OC(C)=O (configuration not stated)	103%	99.6%	118%	101%	101%	98.2%	104%	117%
CCN1C(=S)N(c2ccccc2)C2C1NN=c1s/c(=C3\C(=O)N(C(C)C)c4ccccc43)c(=O)n12 (configuration not stated)	62.8%	96.6%	93.3%	75.6%	64.7%	41.7%	109%	81.7%
Cc1ccc2c(n1)C(=O)C(Br)=C(C1CCCC1)C2=O	90%	95.5%	108%	85.8%	89.8%	73.7%	115%	99.6%
O=C(CN1CCOCC1)Nc1nc(-c2cc3ccccc3oc2=O)cs1	111%	98.5%	104%	101%	79.2%	99%	103%	100%
CC/C(=C(/c1ccc(Cl)cc1)c1ccc(OCCN2CCCCC2)cc1)c1ccc(OC)cc1	32.3%	78.2%	65.6%	39.1%	15.3%	46.9%	71%	39.1%
CCC(C)N(CCNc1cc(OC)cc2cccnc12)CC(C)C (configuration not stated)	6.53% (active)	106%	109%	85.5%	12.6%	66.9%	96%	97.5%
CC(=O)Oc1ccc(N2C(=O)C(Cl)=C(Nc3cccc(C(F)(F)F)c3)C2=O)cc1	86.6%	85.8%	97.5%	99.1%	92.8%	91%	104%	96.3%
